Screens as filed in PubChem.
This is a sample that favours compounds with a hit; in the whole collection about 13% have one here.
USP30 inh = inhibitors of human USP30 deubiquitinase; inhibition, % at 25 µM; purified USP30, Ub-rhodamine cleavage fluorescence; hit rate 5.3% among 47,000; Ubiquitin carboxyl-terminal hydrolase 30 (Homo sapiens), Q70CQ3
USP8 block = inhibitors of human USP8 deubiquitinase; Ubiquitin carboxyl-terminal hydrolase 8 (Homo sapiens), P40818; purified USP8, Ub-rhodamine cleavage fluorescence, 30 min; inhibition, % at 20 µM; hit rate 4.2% among 47,000; AID 1645853, 2021
USP28 inh = inhibitors of human USP28 deubiquitinase; Ubiquitin carboxyl-terminal hydrolase 28 (Homo sapiens), Q96RU2; purified USP28, Ub-rhodamine cleavage fluorescence, 30 min; inhibition, % at 25 µM; hit rate 3% among 47,000
USP17 inh = inhibitors of human USP17 deubiquitinase; Ubiquitin carboxyl-terminal hydrolase 17-like protein 5 (Homo sapiens), A8MUK1; purified USP17, Ub-rhodamine cleavage fluorescence, 3 h; inhibition, % at 50 µM; hit rate 6.5% among 47,000
OTUD3 block = inhibitors of human OTUD3 deubiquitinase; purified OTUD3, Ub-rhodamine fluorescence, 2 h; inhibition, % at 25 µM; hit rate 0.7% among 47,000; OTU domain-containing protein 3 (Homo sapiens), Q5T2D3; AID 1645858, 2021
* = called active by the depositor; . = no result shown. Cut-off read from the data, not from the text of the source: active = inhibition above about 30%; inactive = the rest.

SMILES	USP30 inh	USP8 block	USP28 inh	USP17 inh	OTUD3 block
Cc1ccc(NC(=O)c2cc(NC(=O)Cc3ccccc3)ccc2N2CCCCC2)cc1Cl	-94	-13	-23	.	-21
Cc1cccc(NC(=O)CN2C(=O)COc3cc(S(=O)(=O)N4CCCC4)ccc32)c1C	60*	27	21	19	11
CC(C)=CCc1c2c(c3occ(-c4ccc(O)c(O)c4)c(=O)c3c1O)C=CC(C)(C)O2	79*	26	69*	86*	81*
O=C(Nc1cccc(-c2nc3cnccc3o2)c1)c1ccccc1F	.	-1	.	44*	-1
Cc1ccc(-c2cc(=O)n(CC(=O)Nc3ccc(C(C)C)cc3)cn2)cc1	48*	34*	-9	38*	9
Cc1nnc(SCC(=O)c2ccc3ccccc3c2)n1Cc1ccccc1	6	7	1	0	-3
Cc1ccc(C)c(NC(=O)CCc2c(C)nn(-c3cc(N4CCCC4)ncn3)c2C)c1	28	19	12	22	24
O=C(CSc1nc2ccccc2[nH]1)c1c[nH]c2ccccc12	33*	-4	-2	20	0
COc1ccccc1NC(=O)c1nc(-c2cn(-c3cccc(F)c3)nn2)no1	-45	96*	3	1	-5
Cc1ccc(-c2cc(C#N)c(=O)n(Cc3ccccc3)c2)cc1	11	9	0	7	13
CN1[C@@H](CCC(=O)N2CCCC2)CNC(=O)[C@@H]2[C@H]1CCN2Cc1ccccc1	2	22	9	-23	16
Cc1cccc(-c2noc(Cn3c(=O)[nH]c4cc5c(cc4c3=O)OCO5)n2)c1	-85	55*	8	16	15
O=C(NCCC1=CCCCC1)c1cccc(Nc2nc3ccccc3n3cnnc23)c1	-2	15	9	22	16
CC(C)(C)CC(=O)N1CCC(c2nc3c(nnn3Cc3c(F)cccc3Cl)c(=O)[nH]2)CC1	6	2	1	7	0
O=C(Cn1c(=O)n(CCCC(=O)NC2CCCC2)c(=O)c2cc(Cl)ccc21)Nc1cccc(F)c1	37*	10	-1	3	-2
COc1ccc2nc(SCC(=O)Nc3ccc(NC(C)=O)cc3)n(S(=O)(=O)c3ccc(Cl)cc3)c2c1	-5	-25	-3	-14	-13
COc1ccc(-n2nc3c(c2NC(=O)/C=C\c2ccccc2)CS(=O)(=O)C3)cc1	-10	-14	-9	-10	-11
COC[C@H]1CCCN1C(=O)CC[C@H]1CNC(=O)[C@@H]2[C@@H](CCN2Cc2csnn2)N1C	-19	31*	14	-51	10
CCOc1ccc(CCNC(=O)c2ccc3c(SCC(=O)O)c4c(nc3c2)CCC4)cc1OCC	-4	29	42*	34*	29
CNC(=O)C1CN(C(=O)Cc2ccc(OC)c(Cl)c2)CC12CCCC2 (configuration not stated)	0	3	-2	0	1
CC1CCCN(C(=O)c2cn(-c3ccc(S(=O)(=O)N4CCCC(C)C4)cn3)cn2)C1 (configuration not stated)	38*	11	10	6	11
COC(=O)c1ccccc1NC(=O)COC(=O)CCc1ccccc1	25	35*	26	22	23
CNc1nc2c(c(=O)n1Cc1ccccc1)CCN(S(=O)(=O)c1cccc(F)c1)C2	9	12	8	0	8
Cc1ccccc1N1C(=O)/C(=C\c2cccn2C)c2ccccc2C1=O	-66	-16	4	61*	-5
O=C1c2cccc(OCc3ccc(Cl)cc3)c2CCN1Cc1cccnc1	32*	0	23	18	-2
CN1C(=O)[C@H]2CN(c3ncccn3)C[C@H]2C12CCN(C(=O)NCCc1ccccc1)CC2	-8	-23	0	-10	-3
O=C1[C@@H]2Cc3ccccc3CN2C(=O)N1c1cccc2ccccc12	33*	26	13	9	10
